Among the data in ChEMBL document CHEMBL5308504, “Tm Shift (DSF) assay results for EUbOPEN Chemogenomics Library” (2023) are ΔTm values, retold here.

Assay [1] deals with Bromodomain-containing protein 4 (Homo sapiens) (UniProt O60885). The settings on record: Compound concentration 20.0 uM, Protein concentration 2.0 uM, Result type QC Liability.
For assay [2], the target named is T1, Transcription intermediary factor 1-alpha (Homo sapiens) (UniProt O15164).
T1 sequence (whole entry): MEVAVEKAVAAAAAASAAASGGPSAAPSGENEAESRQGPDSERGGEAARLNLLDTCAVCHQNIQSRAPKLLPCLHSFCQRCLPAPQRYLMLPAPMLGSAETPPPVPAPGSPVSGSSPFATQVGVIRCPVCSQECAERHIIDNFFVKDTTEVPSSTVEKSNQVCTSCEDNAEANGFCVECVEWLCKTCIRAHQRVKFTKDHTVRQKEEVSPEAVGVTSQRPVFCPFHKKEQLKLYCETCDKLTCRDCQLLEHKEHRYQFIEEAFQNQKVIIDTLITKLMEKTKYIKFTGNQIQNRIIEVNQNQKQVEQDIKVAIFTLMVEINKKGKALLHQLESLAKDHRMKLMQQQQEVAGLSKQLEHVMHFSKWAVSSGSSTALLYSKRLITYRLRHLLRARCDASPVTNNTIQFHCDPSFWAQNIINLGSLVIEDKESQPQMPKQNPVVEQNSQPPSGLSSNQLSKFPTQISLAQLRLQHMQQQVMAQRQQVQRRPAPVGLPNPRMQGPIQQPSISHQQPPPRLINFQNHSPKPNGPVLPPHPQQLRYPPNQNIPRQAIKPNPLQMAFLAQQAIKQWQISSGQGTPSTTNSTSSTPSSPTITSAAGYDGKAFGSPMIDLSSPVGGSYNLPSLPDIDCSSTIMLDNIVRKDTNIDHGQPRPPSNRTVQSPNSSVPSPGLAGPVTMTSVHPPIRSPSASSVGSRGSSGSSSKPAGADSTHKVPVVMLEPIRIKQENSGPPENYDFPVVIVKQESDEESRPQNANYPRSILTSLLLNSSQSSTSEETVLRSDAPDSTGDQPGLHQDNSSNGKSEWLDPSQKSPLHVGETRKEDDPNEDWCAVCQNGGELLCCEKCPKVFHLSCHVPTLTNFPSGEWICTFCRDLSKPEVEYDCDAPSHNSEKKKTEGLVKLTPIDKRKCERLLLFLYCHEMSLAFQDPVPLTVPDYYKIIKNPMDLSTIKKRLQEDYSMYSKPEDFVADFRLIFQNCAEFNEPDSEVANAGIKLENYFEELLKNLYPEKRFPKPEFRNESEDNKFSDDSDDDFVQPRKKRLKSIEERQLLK
The note with it: Compound concentration 20.0 uM, Protein concentration 2.0 uM, Result type QC Liability.

Usually ΔTm stands for the shift of the melting midpoint relative to a reference. With `CNc1oc(-c2cccc3ccccc23)nc1C#N`, the shift in melting temperature (ΔTm) in assay [1] is -3.26 °C; in assay [2], -0.7 °C.

As to `Cn1cc(NC(=O)c2ccc3nc4n(c3c2)CCCNC4=O)nc1C(=O)NC1CCCC1`, the ΔTm in assay [1] is -1.16 °C; in assay [2], -2.92 °C.

As to `CCn1ccc(Nc2ncc3c(n2)-c2c(nn(C)c2-c2ccc(-c4cnn(C)c4)cc2Cl)CC3)n1`, the ΔTm is -1.73 °C in assay [1] and -2.64 °C in assay [2].

As to `O=C(Nc1cc2cc[nH]c(=O)c2cc1Cl)[C@H]1CNC[C@@H]1c1cccnc1`, the figures for the ΔTm in assay [1] and in assay [2] were -1.63 °C and -2.69 °C, respectively.

With `CCN1C(=O)c2cc(C)ccc2N(C)c2ncccc21`, the ΔTm in assay [1] is -1.19 °C; in assay [2] it was 0.2 °C.

On to `CC(=O)Nc1cccc(-n2c(=O)n(C3CC3)c(=O)c3c(Nc4ccc(I)cc4F)n(C)c(=O)c(C)c32)c1`, for which the ΔTm in assay [1] was -2.35 °C; in assay [2] it was -2.86 °C.

On to `C[C@H](CCC(=O)O)[C@H]1CC[C@H]2[C@@H]3[C@H](O)C[C@@H]4C[C@H](O)CC[C@]4(C)[C@H]3C[C@H](O)[C@]12C`, for which the results for the ΔTm in assay [1] and in assay [2] were -2.7 °C and -2.48 °C, respectively.

On to `CN(CCCCCCC1=C(c2cc(F)cc(F)c2)CCCc2cc(O)ccc21)CCCCS(=O)(=O)CCCC(F)(F)F`, for which the ΔTm in assay [1] worked out at 1.66 °C; in assay [2], 1.21 °C.

In the case of `Cc1nn(C)c(COc2ccc(N3CCN(S(=O)(=O)N(C)C)CC3)cc2)c1-c1cccc2c(CCCOc3cccc4ccccc34)c(C(=O)O)n(CCN3CCOCC3)c12`, the values for the shift in melting temperature (ΔTm) in assay [1] and in assay [2] were -12.6 °C and -0.84 °C, respectively.

For the molecule `CN1CCC(F)(Cn2cnc(-c3ccc(F)cn3)c2-c2ccnc3[nH]ccc23)CC1`, the ΔTm in assay [1] is -2.6 °C; in assay [2], -2.99 °C.

Turning to `CC[C@@H]1C(=O)N(C)c2cnc(Nc3ccc(C(=O)NC4CCN(C)CC4)cc3OC)nc2N1C1CCCC1`, the ΔTm was 6.02 °C in assay [1] and 0.07 °C in assay [2].

As for `Oc1c(CN2CCCC2)cc(COCc2ccccc2)c2cccnc12`, the thermal shift (ΔTm) in assay [1] is -2.69 °C; in assay [2], -4.08 °C.
